S2 tox: cell viability loss in ATXN counter-screen; S2 cells (HEK-293 line with an ATXN2-luciferase reporter) viability, CellTiter-Fluor protease fluorescence, 24 h; Potency, µM (series often up to 56.7 µM), hits mostly cytotoxic; hit rate 0.49% among 400,000; further: potency means the concentration at half of the fitted maximal effect; nearly all actives have a fitted effect of over 40% in size
ATXN2 expr inh: ATXN2 expression inhibition. HEK-293 ATXN2-luciferase reporter, luminescence, 24 h. Potency, µM (series often up to 57 µM), without a hit: top-dose activity change, negative = inhibition, actives largely listed as inhibitors. hit rate 0.72% among 360,000. AID 1745845; further: potency means the concentration at half of the fitted maximal effect; on the % scale 0 is the no-effect control and ±100 the full control effect; nearly all actives have a fitted effect of over 55% in size
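qHTS (up to 57 uM final) was run with 24 h compound exposure of reporter cells at 37 °C. Each well was multiplexed: SteadyGlo luminescence measured ATXN2-luciferase expression after a fluorogenic Gly-Phe-AFC viability readout (25 uM final).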
a7 integrin act: activates integrin-mediated alleviation for muscular dystrophy; Potency, µM (series often up to 38.3 µM), without a hit: at the highest dose activation, usual class: activators; alpha7betagal myoblasts, beta-gal FDG fluorescence, 48 h; hit rate 0.064% among 350,000; AID 624291;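 further: potency means the concentration at half of the fitted maximal effect; 100% = response of the positive control SU9516; nearly all actives have a fitted effect of over 60% in size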
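alpha7betagal+/- myoblasts (passage 13, 250/well) treated 48 h at 37C with compounds at 1:260 dilution of DMSO stock. Lysed, then beta-galactosidase activity read as FDG fluorescence (ex 480/em 540) after 30 min, with pre-read for autofluorescence.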
IL-1B inflam inh: inhibitors of inflammasome signaling (IL-1 beta secretion). activity change, % at 57.5 µM. THP-1 LPS/ATP IL-1B secretion, AlphaLISA, 16 h; hits give low values. hit rate 4.7% among 360,000. AID 743279; in the data active means activity change below about -50%; inconclusive means mostly about -30% to -49%; further: on the % scale 0 is the no-effect control and ±100 the full control effect
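THP-1 cells pretreated 1 hr with compounds (up to 57.5 uM final), then stimulated with LPS (250 ng/mL final) plus ATP (1.25 mM final); secreted IL-1B measured by AlphaLISA after 16 hr, decreased signal indicating inhibition.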
D3 ag: activates the human D3 dopamine receptor | AID 652048 | P35462 | hit rate 0.58% among 410,000 | max activation, % | D3R DiscoveRx beta-arrestin cells, luminescence, 90 min; in the data active means max activation above about 30%; further: 0% is about no effect
Target sequence (P35462 whole entry, looked up): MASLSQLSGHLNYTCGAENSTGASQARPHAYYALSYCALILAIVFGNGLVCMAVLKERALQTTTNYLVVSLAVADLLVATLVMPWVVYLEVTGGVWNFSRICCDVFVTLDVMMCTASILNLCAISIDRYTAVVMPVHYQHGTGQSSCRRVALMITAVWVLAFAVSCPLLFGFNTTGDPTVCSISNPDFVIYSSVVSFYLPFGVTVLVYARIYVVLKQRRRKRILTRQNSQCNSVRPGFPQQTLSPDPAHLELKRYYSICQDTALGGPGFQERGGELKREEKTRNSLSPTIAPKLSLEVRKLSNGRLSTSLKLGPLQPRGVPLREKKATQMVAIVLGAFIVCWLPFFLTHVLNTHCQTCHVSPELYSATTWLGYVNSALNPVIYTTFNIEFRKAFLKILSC
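Agonist mode: compounds and dopamine controls were applied to plated cells for 90 min at 37 degrees C after an overnight attachment at 1500 cells/well. Luminescent read-out followed 30 - 60 minutes at room temperature with DiscoveRx detection reagent.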
D3 antag: antagonists of human D3 dopamine receptor | P35462 | D3R cells, DiscoveRx beta-arrestin luminescence, antagonist mode; hits give low values | max response, negative = inhibition, % | hit rate 2.5% among 360,000 | AID 652054; in the data active means max response below about -50%; inconclusive means no clear call, values can overlap the other calls; further: on the % scale 0 is the no-effect control and ±100 the full control effect
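Cells expressing the human receptor were seeded at 1500 cells/well, incubated overnight at 37 degrees C in 5% CO2, then exposed to library compounds with dopamine controls for 90 minutes at 37 degrees C before luminescent detection.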
* marks the source's active call; other numbers are inactive results; i = inactive; ? = inconclusive; nt = not tested or not shown; [ ] = another dose, or the depositor's remark. Compounds with a hit are over-represented: about 7% of the library has one in this group of screens. Unless noted, the call rests on the fitted dose curve; in most records, active means well fitted curve in the direction sought with a large enough effect; inconclusive means small, poorly fitted or top-dose-only effect, or another doubt; inactive means no such curve, though single readings can be large; an effect the other way counts as inactive or inconclusive.

SMILES | S2 tox | ATXN2 expr inh | a7 integrin act | IL-1B inflam inh | D3 ag | D3 antag
C/C(=N/NC(=O)c1cc(-c2ccc(Br)s2)[nH]n1)c1ccco1 | i | -35% | 26% | -69* | -21 | -17
O=C(Nc1ccc(CN2CCCCC2)cc1)c1cccc(Br)c1 | i | -11% | -41% | -55* | -7 | 2
CC(NS(=O)(=O)c1ccc(Br)cc1)C(=O)NCc1ccco1 (stereo not given) | i | 2% | 10% | -17 | 7 | -13
C#CCOCCOCCOCCNc1nc(N2CCN(C(=O)CCCCCCCCCCNC(=O)[C@H](CO)n3cc(CCCSC)nn3)CC2)nc(N2CCN(C(=O)CCCCCCCCCCNC(=O)[C@H](CCCCN)n3cc(CCO)nn3)CC2)n1 | ? | -18% | -5% | -61* | 6 | -9
CC(=O)c1sc(C(C)(C)C)cc1NC(=O)CCC(=O)O | i | -9% | -17% | -6 | 8 | 1
O=c1cc(NCCCO)c2ccccc2o1 | i | 2% | 0% | 5 | 4 | -3
CCOC(=O)C1=C(C)NC2=C(C(=O)CCC2)C1c1ccc(O)c(OCC)c1 (stereo not given) | i | -3% | 12% | 5 | 4 | 21
CC(=O)N1c2ccc(S(=O)(=O)NCCC(=O)NC3CCCC(C)C3C)cc2CC1C (stereo not given) | i | -3% | -44% | -52* | -1 | 14
COc1ccc(-c2cc(CNC(=O)CCl)on2)cc1 | nt | 14% | -63% | -92* | -6 | -13
O=C(COc1ccccc1)N1CCN(C(=O)c2cccs2)CC1 | i | -2% | 3% | 6 | -11 | -18
Cc1nn(-c2ccccc2)c(C)c1Cc1ccc(O)cc1 | i | 36% | -8% | -6 | 2 | 19
Cc1onc(-c2ccccc2)c1-c1ccnn1C(=O)NC(C)C | i | -20% | 2% | -60* | 7 | 24
S=C(NCCc1ccccc1)Nc1c(Cl)cccc1Cl | ? | 1% | 23% | -64* | -9 | -8
O=c1c2ccccc2c(-c2cccc(C(F)(F)F)c2)nn1-c1ccccc1 | i | -13% | -16% | -13 | -2 | 6
CN(C)CCOCCOc1ccc(Cl)cc1Br | i | -8%[11.3 µM] | -60% | -15 | -19 | -76*
O=C(CCN1C(=O)/C(=C\c2ccccc2)SC1=S)N1CCCCC1 | ? | ? | -47% | -100* | 4 | 5
COCCn1c(SCC(=O)N2CCc3ccccc3C2)nc2ccccc2c1=O | ? | -4% | -6% | -2 | 3 | 12
CCOCCCNC(=O)c1cn2c3c(ccc(Cl)c3c1=O)OC(C)C2 (stereo not given) | i | 1% | 5% | 18 | -2 | -29
COc1ccc(N2CCN(C(=O)CN3C(=O)NC(c4ccc(OC)cc4)(c4ccc(OC)cc4)C3=O)CC2)cc1 | i | -11% | -7% | 0 | -1 | -8
CCCN1CCN(CC(=O)Nc2nnc(CC)s2)CC1 | i | -5% | 18% | 6 | 2 | -20
S=C(NCc1ccccc1)N1CCN(c2cccc(Cl)c2)CC1 | i | -20% | -13% | -72* | -6 | -19
CCCn1c(=N)n(CC(=O)c2ccc([N+](=O)[O-])cc2)c2ccccc21 | nt | ? | -5% | -53* | -3 | 9
Cc1ccc2[nH]c(O)c(N=NC(=O)CCc3ccccc3)c2c1Br | i | 5% | 11% | -88* | -5 | -7
OCC1(Cc2ccc(Cl)cc2)CCN(Cc2ccc(Oc3ncccn3)cc2)CC1 | i | -20% | -31% | -90* | -2 | -11
COc1ccc(CNc2nc3ccccc3n2CCN2CCCCC2)cc1 | i | ? | -36% | ? | -20 | -64*
CC(C)(O)C#Cc1ccc([C@@H]2C[C@H]3CN(c4ccccc4)C(=O)[C@]34CCCN24)s1 | ? | ? | -59% | -72* | -5 | -9
CCOc1ccc(C(=O)N2CCCCC2CCN2CCOCC2)cc1 (stereo not given) | nt | nt | nt | nt | 8 | nt
Cc1cc(NC(=O)c2ccccc2-c2ccccc2)ccc1Br | i | -7% | -3% | ? | 5 | 0
O=C(Cn1c(=O)n(Cc2ccccc2)c(=O)c2sc3ccccc3c21)Nc1ccccc1 | i | -10% | nt | nt | -2 | nt
